Source: PubChem
This is a sample that favours compounds with a hit; in the whole collection about 8.2% have one here.
KB-3-1 cytotox: qHTS assay for MDR1-selective chemotherapeutics: Primary screen using the parental adenocarcinoma cell KB-3-1; KB-3-1 viability, CellTiter-Glo ATP luminescence, 72 h; Potency, µM (top dose mostly 46.1 µM), most hits filed as cytotoxic; 1.4% of 400,000 active; AID 1347075, 2019; further: nearly all actives have a fitted effect of over 60% in size
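Cytotoxicity measured as CellTiter-Glo luminescence after 72 h at 37 C. Compound titrations were pinned onto drug-naive KB-3-1 parental adenocarcinoma cells grown in DMEM with 10% FBS, and normalized data fitted to concentration-response curves.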
MCF10A rereplic: A quantitative high throughput screen for small molecules that induce DNA re-replication in MCF 10a normal breast cells; MCF 10A DNA re-replication, Hoechst nuclear intensity, 48 h; Potency, µM (series often up to 46.1 µM), hits mostly activators; 2.9% of 350,000 active; further: nearly all actives have a fitted effect of over 50% in size
ELG1 repair inh: qHTS screen for small molecules that inhibit ELG1-dependent DNA repair in human embryonic kidney (HEK293T) cells expressing luciferase-tagged ELG1 | 2.3% of 330,000 active | Potency, µM (doses to about 46.1 µM), usual class: inhibitors | AID 504467, 2011 | HEK293T ELG1-luciferase reporter, luminescence, 16 h; DNA damage induced by 5-fluorouridine; further: nearly all actives have a fitted effect of over 55% in size
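DMSO vehicle served as the neutral condition. Each well held 2,000 cells given 5-fluorouridine plus compound; after 16 hr at 37 °C/5% CO2, ONE-Glo was added and luciferase measured 30 min later.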
SW480 rerep: A quantitative high throughput screen for small molecules that induce DNA re-replication in SW480 colon adenocarcinoma cells | SW480 DNA re-replication, Hoechst DNA content imaging, 48 h | Potency, µM (highest dose often 46.1 µM), actives largely listed as activators | 1.8% of 340,000 active | AID 624297, 2012; further: nearly all actives have a fitted effect of over 55% in size
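Per well, 250 cells were exposed to pinned compound for 48 hr. Nuclear DNA was visualised with Hoechst (40 min, 37 C) and total object intensity recorded by fluorescence scanning.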
KB-V1 cytotox: qHTS assay for MDR1-selective chemotherapeutics: Primary screen using the drug-selected MDR subline cells KB-V1; KB-V1 MDR cells viability, CellTiter-Glo, 72 h; 3.4% of 400,000 active; Potency, µM (highest dose often 46.1 µM), actives largely listed as cytotoxic; AID 1347076, 2019; further: nearly all actives have a fitted effect of over 60% in size
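KB-V1 MDR subline cells in DMEM (phenol-red free, 10% FBS) exposed to compounds in qHTS concentration series for 72 h at 37 degrees C. Viability read by CellTiter-Glo luminescence; concentration-effect curves fitted after normalization and correction.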
Large screens that a line does not name were inactive. The call rests on the fitted dose curve; in most records, active means well fitted curve in the direction sought with a large enough effect; inconclusive means small, poorly fitted or top-dose-only effect, or another doubt; inactive means no such curve, though single readings can be large; an effect the other way counts as inactive or inconclusive.

COc1cc(CC(=O)OCC(=O)Nc2sccc2C(N)=O)cc(OC)c1OC	ELG1 repair inh 7.3µM
Cc1ccc(CNC(=O)CN2C(=O)CCc3cc(S(=O)(=O)N4CCCCC4)ccc32)cc1	none (no result: MCF10A rereplic, ELG1 repair inh, SW480 rerep)
CCc1nc2ccc(C(=O)NCCCN3CCCC3=O)cn2c1N(CC)Cc1cccc(Br)c1	none (no result: MCF10A rereplic, ELG1 repair inh, SW480 rerep)
CC[C@H](C)C1OC(=O)[C@@H](C)[C@@H](CC)NC(=O)[C@H](C)N(C)C(=O)C(C)(C)C(=O)C(C)NC(=O)[C@H](Cc2ccc(OC)cc2)N(C)C(=O)[C@H](C(C)C)N(C)C(=O)CNC(=O)[C@H](CC(C)C)N(C)C(=O)CNC1=O (some centres undefined)	KB-3-1 cytotox 0.21µM (no result: MCF10A rereplic, ELG1 repair inh, SW480 rerep)
O=C(O)c1ccc(N/N=C/c2ccc(-c3ccccc3)cc2)cc1	KB-3-1 cytotox inconclusive, MCF10A rereplic 1.3µM, ELG1 repair inh inconclusive, SW480 rerep 21µM
Cc1ccc(C)c(CN2C(=O)c3ccccc3S(=O)c3ccc(C(=O)NCCc4ccc(Cl)cc4)cc32)c1 (centres undefined)	none (no result: MCF10A rereplic, ELG1 repair inh, SW480 rerep)
COC(=O)c1ccc(C2N=C(c3cccs3)CC(c3ccccc3O)N2)cc1 (centres undefined)	MCF10A rereplic 18µM, ELG1 repair inh inconclusive, SW480 rerep inconclusive
CCc1nc(SCC(=O)NC2CCCC2)c2oc3ccccc3c2n1	KB-V1 cytotox inconclusive
CS(=O)(=O)N(CC(=O)Nc1ccc(Br)cc1)C1CCCCC1	KB-3-1 cytotox 23.1µM, KB-V1 cytotox inconclusive
Cc1ccccc1CS(=O)(=O)CCC(=O)NCCN1CCN(c2cccc(Cl)c2)CC1	KB-V1 cytotox 10µM
CC(=NNC(=O)c1cc(C)nc2ccccc12)c1ccc(N2CCOCC2)cc1	none
CC1=C(C(=O)N(C)C)C(c2ccc(Cl)c(Cl)c2)NC(=O)N1 (centres undefined)	none
CC(=Nc1ccccc1)C1=C(O)C(Cc2cccc(F)c2)NC1=O (centres undefined)	KB-3-1 cytotox inconclusive, KB-V1 cytotox 1.2µM (no result: MCF10A rereplic, ELG1 repair inh, SW480 rerep)
COc1ccc(C(=O)NCCc2nnc3ccc(SCC(=O)N4CCCC4)nn23)cc1	none
CN(C(=O)CSc1nc(-c2ccccc2)no1)c1ccc(F)cc1	none (no result: MCF10A rereplic, ELG1 repair inh, SW480 rerep)
CC(=O)Nc1ccc(S(=O)(=O)N2CCC(n3cnc4cc(F)ccc43)CC2)cc1	ELG1 repair inh 10µM
COc1ccc(S(=O)(=O)N2CCSC2c2ccc(OC)c(OC)c2)cc1 (centres undefined)	MCF10A rereplic inconclusive, ELG1 repair inh 23µM
O=[N+]([O-])c1cc(Cl)cc2c1nc(NCCO)c1ccccc12	KB-3-1 cytotox 18µM, ELG1 repair inh inconclusive, SW480 rerep inconclusive, KB-V1 cytotox inconclusive
COc1ccccc1CN(Cc1cc2cc(C)ccc2[nH]c1=O)Cc1nnnn1Cc1ccco1	KB-3-1 cytotox inconclusive, ELG1 repair inh inconclusive, KB-V1 cytotox 18µM
C/C(=N\NC(=O)c1c[nH]c2ccccc12)c1ccc(C)s1	ELG1 repair inh inconclusive
O=C(CN1C(=O)CC(c2ccc(F)cc2)=Nc2ccccc21)NCc1ccccc1Cl	none (no result: MCF10A rereplic, ELG1 repair inh, SW480 rerep)
CCCN1C(=O)/C(=C/c2ccc(C)o2)SC1=Nc1ccc(OCC)cc1	none
C=CCn1c(C)cc(C(=O)CSc2nnc(Cc3ccccc3)o2)c1C	none
